The source of these data is PubChem BioAssay (NCI).

This is part of a sample that, as a whole, favours compounds with a hit. Of some 83,000 tested, about 20% had one in any assay.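 Each cell line was grown in a 96-well plate and treated with one concentration of compound for 48 hours. Values below 10 were considered active.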 A number with no mark means an inactive call. Calls of active or inactive are those of the source.

Test systems include RPMI-8226 leukemia; OVCAR-8 ovarian; OVCAR-5 ovarian; OVCAR-4 ovarian; SK-OV-3 ovarian; IGROV1 ovarian; OVCAR-3 ovarian; HS 578T breast; NCI/ADR-RES ovarian; T-47D breast; BT-549 breast; MDA-MB-435 melanoma; SW-620 colon; MCF7 breast; HCT-116 colon; HCC-2998 colon; KM12 colon.
Common to all, as to assay: NCI-60 one-dose screen, 48 h (100 = growth as untreated, 0 = no growth, -100 = all killed)
Holding throughout (conditions): 10 µM unless noted

On to `NS(=O)(=O)c1ccc(-n2nc(C(=O)N/N=C\c3ccc(F)cc3)cc2-c2ccc(Br)cc2)cc1`, for which the growth in the assay with RPMI-8226 leukemia was 94.9%; in the assay on OVCAR-8 ovarian it was 94.5%; with OVCAR-5 ovarian it was 94.9%; in the assay with OVCAR-4 ovarian, 87.2%; with SK-OV-3 ovarian it was 88.6%; with IGROV1 ovarian, 73.6%. Also, the growth in the assay on OVCAR-3 ovarian is 82.3%; in the assay with HS 578T breast it was 72.1%; with NCI/ADR-RES ovarian, 67.8%; in the assay with T-47D breast, 69.7%; in the assay on BT-549 breast, 86.1%; in the assay on MDA-MB-435 melanoma it was -1.32% (active). In addition, the growth is 62.8% in the assay on SW-620 colon; 55.1% with MCF7 breast; 82.8% with HCT-116 colon; 86.9% in the assay on HCC-2998 colon; 61.8% in the assay on KM12 colon.

For the compound `Oc1ccc(CCl)c2cccnc12`, the growth was 57.4% in the assay with RPMI-8226 leukemia; 73.8% in the assay on OVCAR-8 ovarian; 88.4% in the assay with OVCAR-5 ovarian; 24.6% in the assay on OVCAR-4 ovarian; 87.9% in the assay with SK-OV-3 ovarian; 78.8% in the assay on IGROV1 ovarian. The growth in the assay with OVCAR-3 ovarian is 10.8%; in the assay on HS 578T breast it was 79.7%; in the assay on NCI/ADR-RES ovarian, 28.8%; in the assay with T-47D breast, 30.3%; with BT-549 breast, 66.7%; in the assay on MDA-MB-435 melanoma, 84.8%. The growth with SW-620 colon is 41.5%; in the assay on MCF7 breast, 5.57% (active); in the assay with HCT-116 colon, 15.4%; in the assay with HCC-2998 colon, 91.3%; in the assay with KM12 colon it was 82%.

As for `Fc1cc(-c2nnc3sc(-c4ccc(Cl)cc4Cl)nn23)c(Cl)cc1Cl`, the growth was 84% in the assay with RPMI-8226 leukemia; 82.6% in the assay on OVCAR-8 ovarian; 96.6% in the assay with OVCAR-5 ovarian; 26.2% in the assay on OVCAR-4 ovarian; 77.1% in the assay on SK-OV-3 ovarian; 86.1% in the assay on IGROV1 ovarian. The growth in the assay with OVCAR-3 ovarian is 99.4%; in the assay with HS 578T breast it was -14.7% (active); in the assay with NCI/ADR-RES ovarian, 89.4%; in the assay on T-47D breast it was 68.4%; with BT-549 breast, 79.4%; with MDA-MB-435 melanoma it was 94.3%. Moreover, the growth is 81.7% with SW-620 colon; 83.7% in the assay on MCF7 breast; 45.9% in the assay with HCT-116 colon; 93% in the assay on HCC-2998 colon; 96% in the assay with KM12 colon.

`Fc1cc2c(cc1Cl)N(c1ncnc3ccc(-c4cnc5cnccn45)cc13)CC2`: the growth in the assay on RPMI-8226 leukemia is 95.2%; with OVCAR-8 ovarian it was 91.4%; in the assay on OVCAR-5 ovarian, 74.4%; in the assay on OVCAR-4 ovarian it was 94.8%; with SK-OV-3 ovarian, 94.2%; in the assay on IGROV1 ovarian, 48.2%. In addition, the growth was 87.4% in the assay with OVCAR-3 ovarian; 93.4% in the assay with HS 578T breast; 86.8% with NCI/ADR-RES ovarian; 74.9% with T-47D breast; 83.7% in the assay on BT-549 breast; 101% in the assay with MDA-MB-435 melanoma. Also, the growth in the assay with SW-620 colon was 101%; in the assay on MCF7 breast it was 75.8%; in the assay on HCT-116 colon, 83.5%; in the assay on HCC-2998 colon it was 90.6%; with KM12 colon, 98.1%.

Take `COc1ccc(NC(=O)n2nc(/C=C\c3ccc(O)c(OC)c3)cc2/C=C\c2ccc(O)c(OC)c2)cc1`: the growth in the assay with RPMI-8226 leukemia is 21.3%; with OVCAR-8 ovarian it was 32.8%; with OVCAR-5 ovarian, 62.3%; in the assay with OVCAR-4 ovarian, 51.5%; in the assay with SK-OV-3 ovarian, 60.7%; in the assay with IGROV1 ovarian, 34.4%. In addition, the growth was 13.6% in the assay on OVCAR-3 ovarian; 28.7% in the assay on HS 578T breast; 23.9% in the assay on NCI/ADR-RES ovarian; 34.8% in the assay with T-47D breast; 31.4% with BT-549 breast; -36.3% (active) in the assay on MDA-MB-435 melanoma. Besides, the growth in the assay on SW-620 colon was 27.1%; with MCF7 breast, 15.6%; in the assay with HCT-116 colon, 9.13% (active); with HCC-2998 colon, 74.9%; in the assay on KM12 colon, 17.9%.

With `Cc1nc2cnc(N)c(C#Cc3cncc(C(=O)Nc4ccc(CN5CCN(C)CC5)c(C(F)(F)F)c4)c3)c2nc1C`, the growth in the assay with RPMI-8226 leukemia was -23% (active); in the assay on OVCAR-8 ovarian it was 10.4%; in the assay with OVCAR-5 ovarian, 8.89% (active); in the assay with OVCAR-4 ovarian, -10.9% (active); in the assay with SK-OV-3 ovarian, 8.06% (active); with IGROV1 ovarian, -10.4% (active). In addition, the growth was 8.72% (active) with OVCAR-3 ovarian; -20.2% (active) in the assay on HS 578T breast; 36.1% in the assay with NCI/ADR-RES ovarian; 45.2% in the assay with T-47D breast; 35.6% with BT-549 breast; 0.973% (active) with MDA-MB-435 melanoma. The growth in the assay on SW-620 colon is -20.9% (active); in the assay with MCF7 breast, 1.7% (active); with HCT-116 colon it was 0.345% (active); in the assay with HCC-2998 colon it was 11.5%; in the assay with KM12 colon it was -17.4% (active).

Regarding `COc1cc(CNS(=O)(=O)c2ccc(C)cc2)ccc1OCc1cn(-c2ccccc2)nn1`, the growth in the assay with RPMI-8226 leukemia was 67.9%; with OVCAR-8 ovarian, 93.2%; with OVCAR-5 ovarian, 97.9%; with OVCAR-4 ovarian, 56.8%; in the assay with SK-OV-3 ovarian, 97.6%; in the assay on IGROV1 ovarian, 83.7%. Further, the growth with OVCAR-3 ovarian is 85%; in the assay on HS 578T breast, 86.1%; in the assay on NCI/ADR-RES ovarian, 81.3%; in the assay on T-47D breast, 66.5%; in the assay on BT-549 breast, 88.1%; in the assay on MDA-MB-435 melanoma it was 99.9%. Moreover, the growth in the assay on SW-620 colon was 98.9%; with MCF7 breast, 92.7%; with HCT-116 colon it was 85.1%; with HCC-2998 colon it was 117%; with KM12 colon, 99.4%.

Take `CCOC(=O)/C=C1\S/C(=N\Nc2ccc([N+](=O)[O-])cc2[N+](=O)[O-])N(Cc2ccccc2)C1=O`: the growth is 7.78% (active) in the assay with RPMI-8226 leukemia; 73.4% with OVCAR-8 ovarian; 95% in the assay with OVCAR-5 ovarian; 69.2% in the assay on OVCAR-4 ovarian; 104% in the assay with SK-OV-3 ovarian; 88.5% in the assay with IGROV1 ovarian. Also, the growth is 83.5% with OVCAR-3 ovarian; 84.3% in the assay on HS 578T breast; 75.2% with NCI/ADR-RES ovarian; 56% in the assay with T-47D breast; 109% in the assay with BT-549 breast; 98.2% in the assay with MDA-MB-435 melanoma. Further, the growth in the assay on SW-620 colon was 70.9%; in the assay with MCF7 breast, 72.8%; with HCT-116 colon it was 75.3%; in the assay on HCC-2998 colon, 93%; with KM12 colon it was 97.5%.

With `CN1CCN(c2ccc(-c3cc4c(Nc5ccc(F)c(Cl)c5)ncnn4c3)cc2)CC1`, the growth is 13.1% in the assay on RPMI-8226 leukemia; 70.4% with OVCAR-8 ovarian; 95.2% with OVCAR-5 ovarian; 71.2% in the assay on OVCAR-4 ovarian; 92.7% in the assay on SK-OV-3 ovarian; 49.5% in the assay on IGROV1 ovarian. Also, the growth in the assay with OVCAR-3 ovarian was 77%; in the assay with HS 578T breast it was 75.2%; in the assay with NCI/ADR-RES ovarian it was 72.5%; with T-47D breast, 63.4%; in the assay with BT-549 breast it was 98.5%; with MDA-MB-435 melanoma, 76.4%. For the same compound, the growth was 25.2% in the assay on SW-620 colon; 45.3% in the assay with MCF7 breast; 15.7% in the assay on HCT-116 colon; 53.8% in the assay on HCC-2998 colon; 13.8% in the assay on KM12 colon.

On to `Cc1cc(O)c(C2=NN(c3ccc(S(N)(=O)=O)cc3)C(/C=C/c3ccccc3)C2)cc1Cl` (stereo unspecified), for which the growth in the assay on RPMI-8226 leukemia was 48.7%; in the assay on OVCAR-8 ovarian, 38.6%; in the assay with OVCAR-5 ovarian, 51%; with OVCAR-4 ovarian it was 34.6%; in the assay on SK-OV-3 ovarian, 17%; with IGROV1 ovarian, 16%. For the same compound, the growth in the assay with OVCAR-3 ovarian is 29.7%; with HS 578T breast, 39.2%; with NCI/ADR-RES ovarian it was 29.7%; in the assay on T-47D breast, 25.7%; with BT-549 breast it was 52.4%; in the assay with MDA-MB-435 melanoma it was 47.4%. Moreover, the growth in the assay on SW-620 colon was 51.9%; in the assay with MCF7 breast, 33.8%; in the assay with HCT-116 colon, 10.6%; with HCC-2998 colon it was 50.5%; in the assay with KM12 colon it was 57.6%.

As for `COc1cccc(-c2nn(-c3ccccc3)cc2-c2ccnc(N3CCOCC3)c2)c1`, the growth is 67.9% in the assay with RPMI-8226 leukemia; 96.6% in the assay with OVCAR-8 ovarian; 94.7% in the assay with OVCAR-5 ovarian; 84.2% with OVCAR-4 ovarian; 87.9% with SK-OV-3 ovarian; 79.5% with IGROV1 ovarian. For the same compound, the growth is 95.5% in the assay on OVCAR-3 ovarian; 115% with HS 578T breast; 77.5% in the assay on NCI/ADR-RES ovarian; 51.7% in the assay with T-47D breast; 87.9% with BT-549 breast; 98.9% with MDA-MB-435 melanoma. In addition, the growth is 105% in the assay on SW-620 colon; 87% in the assay on MCF7 breast; 79.8% with HCT-116 colon; 93.8% with HCC-2998 colon; 86.1% in the assay on KM12 colon.

As for `O=C(Cc1ccc(F)c(Cl)c1)Nc1cc(C2(C(F)(F)F)CC2)nn1Cc1ccccc1`, the growth with RPMI-8226 leukemia is 75.8%; with OVCAR-8 ovarian, 25.3%; in the assay with OVCAR-5 ovarian, 91.4%; in the assay with OVCAR-4 ovarian, 75%; with SK-OV-3 ovarian, -13.1% (active); in the assay on IGROV1 ovarian it was 62.2%. In addition, the growth in the assay with OVCAR-3 ovarian was 63.4%; in the assay with HS 578T breast, 26.2%; with NCI/ADR-RES ovarian it was 56.9%; in the assay on T-47D breast, 64.9%; in the assay with BT-549 breast, 77.7%; with MDA-MB-435 melanoma, 87.8%. Also, the growth in the assay with SW-620 colon was 82.7%; in the assay with MCF7 breast, 81%; with HCT-116 colon it was 60.4%; in the assay on HCC-2998 colon it was 104%; in the assay on KM12 colon, 85.5%.

Regarding `O=C1COCCN1c1ccc(NCc2cn(C(=O)c3ccc(Cl)cc3)c3ccccc23)cc1`, the growth in the assay with RPMI-8226 leukemia is 52.6%; in the assay on OVCAR-8 ovarian it was 66%; in the assay on OVCAR-5 ovarian, -25.7% (active); in the assay with OVCAR-4 ovarian, 3.22% (active); in the assay on SK-OV-3 ovarian it was 15.7%; with IGROV1 ovarian, -2.18% (active). Besides, the growth in the assay with OVCAR-3 ovarian is 10.6%; with HS 578T breast, 72.9%; with NCI/ADR-RES ovarian, 67%; with T-47D breast it was -12.7% (active); in the assay with BT-549 breast, 41.9%; in the assay on MDA-MB-435 melanoma, 92.6%. Besides, the growth in the assay on SW-620 colon is 40.4%; in the assay with MCF7 breast, 10.1%; in the assay on HCT-116 colon it was 7.09% (active); in the assay with HCC-2998 colon it was 91%; with KM12 colon it was 97.1%.
